Structures are written as SMILES. Results filed as inconclusive are left out. Activity calls are given as the source filed them. Unless noted, the call rests on the fitted dose curve; in most records, active means well fitted activation curve with a large enough effect; inconclusive means small, poorly fitted or top-dose-only effect; inactive means flat fitted curve, though single readings scatter.
Further: % of control where 0% means no effect.

One test in a line: qHTS assay for small molecule activators of the p53 signaling pathway (AID 651743; active means well fitted activation curve with a large enough effect in the signal ratio, not every such curve was filed as active; the % refers to the signal ratio; further: series mostly up to about 92 µM). The settings on record: HCT-116 p53RE-bla, beta-lactamase FRET ratio, 16 h; stronger effect = higher value. An excerpt: National Center for Advancing Translational Sciences [NCATS] NIH Chemical Genomics Center [NCGC] U.S. Environmental Protection Agency [EPA] National Institutes of Environmental Health Sciences [NIEHS] National Toxicology Program [NTP] Assay Overview: p53, a tumor suppressor protein, is activated following cellular insult, including DNA damage and other cellular stresses. The activation of p53 regulates cell fate by inducing DNA repair, cell cycle arrest, apoptosis, or cellular senescence. The activation of p53, therefore, is a good indicator of DNA damage and other cellular stresses. The CellSensor p53RE-bla HCT-116 cell line (Invitrogen) contains a stably integrated beta-lactamase reporter gene under control of the p53 response elements. The activation of the report gene under culture conditions can be detected by fluorescence intensity. This cell line can be used to screen chemicals in a 1536-well plate format and to identify agonists that activate p53 signaling pathway.
Assay Protocol Summary: The p53RE-bla cells were dispensed at 4,000 cells/5 ul/well in 1536-well black wall/clear bottom plates using a Multidrop dispenser. After the assay plates were incubated at a 37 C/5% CO2 incubator for 5 hours, 23 nL of compounds dissolved in DMSO, positive controls or DMSO only was transferred to the assay plate by a pin tool. The plates were incubated at 37 C for 16 hours. After 1 uL of LiveBLAzer B/G FRET substrate was added using a Flying Reagent Dispenser, the plates were incubated at room temperature for 2 hours, and fluorescence intensity was measured by an Envision plate reader.
For orientation: In qHTS, concentration-response curves come from the screen itself.
As for `OC[C@@H](O)[C@@H](O)[C@H](O)[C@@H](O)CO`, the activation was -2.74% (inactive).

For `O=C1c2cccc(O)c2C(=O)c2c(O)cc(CO)cc21`, the activation was 6.22% (inactive).

As for `C[C@]12CC[C@@H]3c4ccc(O)cc4CC[C@H]3[C@H]1CC[C@H]2O`, the activation is 13.4% (inactive).

As for `Cc1cc(O)c2c(c1)C(=O)c1cccc(O)c1C2=O`, the activation is -1.77% (inactive).

On to `CC(C=CC1=C(C)CCCC1(C)C)=CC=CC(C)=CC(=O)Nc1ccc(O)cc1`, for which the activation is 0.252% (inactive).

The next test is described as follows: qHTS assay for environmental chemicals that activate the Aryl hydrocarbon Receptor (AhR) signaling pathway (AID 651777). Further: nearly all actives have a fitted effect of over 15% in size. The settings on record: 1A2-DRE human hepatoma cells, luciferase, 24 h; stronger effect = higher value. An excerpt: National Center for Advancing Translational Sciences [NCATS]
NIH Chemical Genomics Center [NCGC]
U.S. Environmental Protection Agency [EPA]
National Institutes of Environmental Health Sciences [NIEHS]
National Toxicology Program [NTP]
The Aryl hydrocarbon Receptor (AhR) plays a critical role in the development of cancer or neoplasm and its formation is most likely due to genetic mutations and the influence of environment. Exposure to environmental pollutants such as polycyclic aromatic hydrocarbons (PAH), their halogenated derivatives and heterocyclic amines causes the induction of phase I and II enzymes. The transcriptional activation of CYP1A2 is directly regulated by AhR.
A cell based assay (1A2-DRE cells, developed by Puracyp, Inc., CA) was used to assess the activation of AhR. Human hepatoma cells were stably transfected with the dioxin response element (DRE) and CYP1A2 promoter fused to a luciferase gene. Increased luciferase activity can be used to identify the compounds that cause the induction of CYP1A2 and AhR activation.
1,200 cells in 5 uL/well were dispensed into white wall/solid bottom 1536-well plates using a Multidrop Combi (Thermo Scientific) dispenser. Following transfer of 23 nL compound or DMSO vehicle by a pin tool, the plates were incubated 24 hr at 37 C and 5% CO2. 5 ul One-Glo (Promega) was then added to each well and following 30 min incubation at room temperature, luciferase activity was quantified on a ViewLux CCD-based plate reader.
For the compound `OC[C@@H](O)[C@@H](O)[C@H](O)[C@@H](O)CO`, the activation was 0.287% (inactive).

Consider `O=C1c2cccc(O)c2C(=O)c2c(O)cc(CO)cc21`, for which the activation was 2.38% (inactive).

As to `C[C@]12CC[C@@H]3c4ccc(O)cc4CC[C@H]3[C@H]1CC[C@H]2O`, the activation was 2.62% (inactive).

Take `Cc1cc(O)c2c(c1)C(=O)c1cccc(O)c1C2=O`: the activation was 0.266% (inactive).

Turning to `CC(C=CC1=C(C)CCCC1(C)C)=CC=CC(C)=CC(=O)Nc1ccc(O)cc1`, the activation was -5.07% (inactive).

For the origin of these results see PubChem BioAssay (NCATS).
